Screen size: about 360,000 compounds; about 240 (0.067%) were called active. No stated cut-off is given here; in the data, active means activation above about 50%; inconclusive means mostly about 30% to 49%; inactive means weaker than that. The list comes from a sample in which actives are over-represented; it also holds similar structures and randomly drawn compounds.
assay: qHTS of IL-2 Activators; settings: IL-2 activation reporter assay, cell-based qHTS; active compounds read high; in transgenic mouse T cells; stimulated with anti-CD3/CD4/CD28 beads; further: 0% is about no effect
Text: The adaptive immune response against any infectious agent begins with the activation of an antigen specific T cell. This relatively rare and inert ("naive") T cell undergoes a massive proliferative expansion and differentiation process to generate sufficient number of potent pathogen-specific effector T cells. The effector T cells fight the infection by making cytokines and helping other cells to become fully armed as well. If any naive T cell has antigen receptors (TCRs) that can be activated by self peptides, then a variety of regulatory mechanisms kick in to prevent this cell from performing to its full potential. These processes collectively constitute the phenomenon of immunological tolerance and their failure leads to autoimmunity. One arm of tolerance involves generation of biochemical negative feedback downstream of the TCR (tuning). This is especially relevant to self antigens present in the body over long periods of time (chronic), which form the bulk of our proteome. The negative feedback serves to tune the TCR signaling, such that the ambient antigenic stimulation is nullified intracellularly. Unfortunately, this critical machinery serves as a target for chronic viral, bacterial and parasitic infections (as well as tumors), which can evade a robust immune response, simply by allowing T cells to tune down their signaling to pathogen or malignancy derived antigens. As such, disrupting the tuning in such cases would allow the tolerant T cell to function again and deliver a robust effector response.
If a therapeutic can restore responsiveness to the tuned down T cell, even for a short time, they could combat the pathogen without any additional immunization. To that end, we have developed a sensitive HTS T cell based assay based on IL-2. This assay will be screened against the Molecular Libraries Small Molecule Repository (MLSMR) to find small molecules that could elicit this response.
NIH Chemical Genomics Center [NCGC]
NIH Molecular Libraries Probe Centers Network [MLPCN]
Assay Submitter (PI): Ron Schwartz, NIAID
4 microL (750 cells/well) of unstimulated transgenic mouse T cells (columns 1-3,5-48) are dispensed into Aurora LoBase, black clear-bottom 1536-well assay plates; column 4 receives an identical concentration of transgenic memory T cells as a non-tolerant control. Compounds are then transferred via Kalypsys pin tool equipped with 1536-pin array (10 nL slotted pins, V&P Scientific, San Diego, CA). Following addition of compound and a 60 minute incubation, 1 microL of bead stimulation solution ((0.04 micron Fluospheres (Life technologies, CA) coated with 10ug/ml each anti-CD3 and anti-CD4 (clones 2C11 and GK1.5, BD Biosciences, CA) and mixed with 1ug/ml anti-CD28 (clone PV-1, BD biosciences, CA)). columns 2-48) is added to stimulate the IL-2 response pathway; media is instead added to column 1 as an unstimulated control, while PMA/ionomycin (Sigma Aldrich, MO) is added to column 3 as a control for IL-2 tolerance bypass. The plates are then incubated at 37 degrees C for 18 hours. EGFP and DsRed signal are then detected using an Acumen eX3 Explorer fluorescent plate cytometer. All cells are dispensed in cell media containing EHAA (Quality Biologicals, MD), RPMI (Quality Biologicals, MD), Glutamine (Life Technologies, CA), Penicillin/Streptomycin (Quality Biologicals, MD), 2-ME (Sigma Aldrich, MO) and 10% FBS (Gemini Bioproducts, CA) .

| SMILES | activation |
| --- | --- |
| CSCC[C@H](NC(=O)N1CCn2c1nc1ccccc12)C(=O)NCc1ccc2c(c1)OCO2 | -1.15% (inactive) |
| CC(=O)N1CC[n+]2c(-c3ccc([N+](=O)[O-])cc3)csc21 | -2.73% (inactive) |
| Cc1nn(CCOc2ccc(Br)cc2)c(C)c1[N+](=O)[O-] | -2.36% (inactive) |
| [O-][n+]1c2c(nn1-c1ccc(Cl)c(Cl)c1)-c1nonc1CC2 | 0.19% (inactive) |
| Cc1cccc(NC(=S)N2CCCC(c3nc4ccccc4[nH]3)C2)c1 (configuration not stated) | -0.267% (inactive) |
| Cc1cc(C)cc(N(CC(=O)N2CC=C(c3ccccc3)CC2)S(=O)(=O)c2c(C)noc2C)c1 | -2% (inactive) |
| CC(=O)Nc1ccc(NC(=O)CS(=O)(=O)c2cn(CC(=O)N3CCCCC3)c3ccccc23)cc1 | 2.22% (inactive) |
| COc1ccc(CNC(=O)CN2C(=O)NC3(CCCc4sccc43)C2=O)cc1 (configuration not stated) | 1.66% (inactive) |
| COC(=O)COc1cccc2c(=O)n(CC(=O)NCc3ccccc3)ccc12 | -3.22% (inactive) |
| OCCCC1CCCCN1Cc1nc(Cc2ccccc2Cl)no1 (configuration not stated) | 1.46% (inactive) |
| Cc1cccc(N=Nc2c(O)[nH]c3ccc(F)cc23)c1 | 137% (active) |
| Cc1ccc(OCCNC(=O)CN2C(=O)NC3(CCCC3)C2=O)cc1 | -0.135% (inactive) |
| COc1cc(C(F)(F)F)nc2c(Br)c(C(C)(C)C)nn12 | -2.42% (inactive) |
| Cc1cc(C)n(CCNC(=O)CC2C(=O)NCCN2Cc2ccc(C)o2)n1 (configuration not stated) | -0.111% (inactive) |
| Cc1cc(NC(=O)c2cc(-c3cccs3)on2)nn1Cc1ccc(Cl)cc1 | 0.242% (inactive) |
| Cc1ccc(NC(=O)c2nc[nH]c2C(=O)N2CCCCC2)c(C(=O)c2ccccc2)c1 | -0.352% (inactive) |
| CC(=O)NC12CC3CC(C1)CC(C(=O)N1CCN(C(=O)c4ccco4)CC1)(C3)C2 | 2.63% (inactive) |
| Cc1cc([N+](=O)[O-])nn1CCCC(=O)Nc1cccnc1Cl | -0.291% (inactive) |
| Cn1cnc(S(=O)(=O)Nc2ccc3c(c2)OCCO3)c1 | 0.511% (inactive) |
| COCCN(C(=O)CCC(=O)Nc1nccs1)C(C(=O)NCCC(C)C)c1ccc(F)cc1 (configuration not stated) | -1.07% (inactive) |
| O=C(CCS(=O)(=O)c1ccc2c(c1)NC(=O)CS2)NCc1ccccc1Cl | -0.54% (inactive) |
| Cc1ccc(C(CC(=O)O)NC(=O)c2ccc(S(=O)(=O)N3CCCC3)cc2)cc1 (configuration not stated) | 0.29% (inactive) |
| CCOC(=O)C1CCN(c2c(Nc3cc(C)cc(C)c3)c(=O)c2=O)CC1 | 3.74% (inactive) |

| SMILES | activation |
| --- | --- |
| O=C(Nc1ccc(F)c(Cl)c1)C1CCN(S(=O)(=O)c2cccnc2)CC1 | -4.67% (inactive) |
| O=C(O)C1CCCCC1C(=O)Nc1ccc(Cl)cc1 (configuration not stated) | -0.998% (inactive) |
| Cn1c2ccc(F)cc2c2nnc(NN)nc21 | 0.485% (inactive) |
| Cc1cccc(C(=O)O)c1[N+](=O)[O-] | -0.181% (inactive) |
| CCCCc1nc2cc(C(=O)NCCc3cnn(C)c3)ccc2o1 | -2.8% (inactive) |
| Cc1cc(-c2csc(N)n2)c(C)n1-c1ccccc1 | -0.438% (inactive) |
| Cc1cccc2[nH]c(CN(C)C(=O)C3CCC(=O)N(CCc4ccccc4)C3)nc12 (configuration not stated) | -4.62% (inactive) |
| Cc1cnc(C(=O)N2CCCC(C(=O)c3ccc(C(F)(F)F)cc3)C2)cn1 (configuration not stated) | 0.823% (inactive) |
| Cc1ccc(-c2c[n+](=O)c3c(n2[O-])CCC3)cc1 | 1.34% (inactive) |
| CN1CCC(N(C)S(=O)(=O)c2ccc(NC(=O)c3cccc(C#N)c3)cc2)CC1 | 0.319% (inactive) |
| COc1ccc(CCc2nnc(CCC(=O)NCc3cnn(-c4ccccc4C)c3)o2)cc1 | -0.0481% (inactive) |
| O=c1c(-c2ccc(Cl)cc2)[n+]([O-])c2ccccc2n1OCc1nc2ccccc2[nH]1 | -0.455% (inactive) |
| CCOc1cc(S(=O)(=O)NC2CC(C)(C)NC(C)(C)C2)ccc1F | 0.923% (inactive) |
| CCOC(=O)C1C(=O)OC2(CCCC2)C1C(=O)OCC (configuration not stated) | -0.195% (inactive) |
| CC(=O)c1c(C)[nH]c(C(=O)Nc2cc(S(=O)(=O)N(C)C)ccc2C)c1C | 0.322% (inactive) |
| CCNc1c(NS(=O)(=O)c2ccc(C3CCCCC3)cc2)c(=O)oc2ccccc12 | -0.121% (inactive) |
| Cc1ccccc1N1C(=O)C(Oc2ccc(Cl)cc2)C1CNCC1CCCO1 (configuration not stated) | 0.756% (inactive) |
| O=S(=O)(NCc1ccccc1Br)c1ccccc1Br | 0.131% (inactive) |
| CCOCc1nnc(NC(=O)CCS(=O)(=O)Cc2ccccc2)s1 | 2.97% (inactive) |
| CCN(CC)S(=O)(=O)c1ccc(N2CCN(C)CC2)c(NC(=O)Nc2ccccc2F)c1 | -1.22% (inactive) |
| COc1ccc(/C=C/CN2CCN(Cc3ccc(C)cc3)C(CCO)C2)cc1 (configuration not stated) | 0.996% (inactive) |
| COc1ccc(NC(=O)/C(N=Nc2cccc(S(=O)(=O)Nc3ccc(SC(F)F)cc3)c2)=C(\C)O)cc1 | 0.0635% (inactive) |
| Cc1ccc(NC(=O)CSc2nc(=O)n(CCN(C)C)c3c2CCCC3)c(C)c1 | 0.222% (inactive) |

| SMILES | activation |
| --- | --- |
| COc1ccccc1CNC(=O)C1CCCN(S(=O)(=O)c2cccc3cccnc23)C1 (configuration not stated) | -1.32% (inactive) |
| COc1ccc(CCC(=O)N2CCN(S(=O)(=O)c3ccc(OC)cc3)CC2)cc1 | 0.152% (inactive) |
| CCOC(=O)N1CCC(N2Cc3cccc(C(=O)Nc4ccc(S(=O)(=O)N(CC)CC)cc4)c3C2=O)CC1 | -2.11% (inactive) |
| CCOCCCN(C)C1CCN(C(=O)c2oc3ccccc3c2NC(=O)Cc2cccc([N+](=O)[O-])c2)CC1 | -1.43% (inactive) |
| COc1ccc(N2CCN(C(=O)CCSCc3ccccc3F)CC2)cc1 | 1.14% (inactive) |
| CC1(Oc2ccc(Cl)cc2)CCN(Cc2csc3ccccc23)C1 (configuration not stated) | 0.192% (inactive) |
| CN1CCN(c2ccc3c(c2)OC[C@H](Cc2ccccc2)NS3(=O)=O)CC1 | 1.2% (inactive) |
| CC1(C(=O)NCc2ccc(F)c(F)c2)Cc2c(-c3ccc4c(c3)OCO4)ccnc2O1 (configuration not stated) | 0.821% (inactive) |
| CC(C)C[C@@H](N)c1nnc(SCC(=O)c2ccc(Cl)cc2)o1 | 0.422% (inactive) |
| CC(=O)CSc1nnc(CSc2ncccn2)n1C1CCCCC1 | 4.89% (inactive) |
| Cc1ccc(CNC(=O)Cn2cnc3c(NCc4ccccc4)ncnc32)o1 | -0.27% (inactive) |
| Nc1ccc(N=Nc2ccccc2Cl)c(N)n1 | 0.821% (inactive) |
| O=C(NCCCNC(=O)NC1CCCCC1)NC1CCCCC1 | 2.89% (inactive) |
| CCCn1c(C(Cc2ccccc2)NC(=O)COC)nc2ccccc21 (configuration not stated) | 0.549% (inactive) |
| CCOC(=O)C1CCCN(S(=O)(=O)c2ccc3c(c2)C(C)(C)C(=O)N3C)C1 (configuration not stated) | -2.21% (inactive) |
| CN1CCN(C2Cc3ccc(Cl)cc3Sc3ccc(F)cc32)CC1 (configuration not stated) | -2.1% (inactive) |
| C=CCn1c(CCNC(=O)c2ccccc2F)nnc1SCC(=O)Nc1ccc(OC)cc1 | 0.0893% (inactive) |
| CC(=O)N(Cc1cccs1)C1CCOC(C)(C)C1 (configuration not stated) | -0.456% (inactive) |
| O=S1(=O)C=C(SCCN2CCCC2)c2ccccc21 | 5.28% (inactive) |
| O=C(NNc1ccccc1Cl)C(O)(c1cccc(C(F)(F)F)c1)c1cccc(C(F)(F)F)c1 | -0.487% (inactive) |
| Cn1cccc1Cc1nnc(SCC(=O)NCCc2ccccc2)n1-c1ccc(F)cc1 | -0.845% (inactive) |
| CCOc1ccc(Nc2nc(Cc3nnc(SCC(=O)c4ccc(C)cc4)o3)cs2)cc1 | -0.186% (inactive) |
| CCCc1nc(SCC(=O)Nc2ccc(S(=O)(=O)N(C)C)cc2)c2ccccc2n1 | -0.583% (inactive) |

| SMILES | activation |
| --- | --- |
| O=C(O)CCCCOn1ccnc1 | 1.09% (inactive) |
| Cc1cc(Cl)ccc1OCc1nc(-c2ccncc2)no1 | -0.482% (inactive) |
| CCN1/C(=C\c2ccc3ccccc3[n+]2CC)Sc2cc(C)ccc21 | 83.8% (active) |
| CCOc1ccc(C(=O)NC(C(=O)NCc2ccccn2)C(C)C)cc1 (configuration not stated) | -4.42% (inactive) |
| CC1=C[C@H]2Cc3cc(C)cc(C)c3S(=O)(=O)[C@@H]2C=C1 | 0.251% (inactive) |
| COc1ccccc1N(CC(=O)Nc1ccccc1C(=O)N1CCCC1)S(C)(=O)=O | -1.54% (inactive) |
| O=C(Cc1nc2ccccc2[nH]c1=O)c1ccc(Cl)cc1 | 60.1% (active) |
| Cc1c(NC(=O)CSCc2ccccc2)cccc1C(=O)O | 3.04% (inactive) |
| CC(=O)c1cccc(NC(=O)C2CCCN(S(=O)(=O)c3cccc4nonc34)C2)c1 (configuration not stated) | 2.63% (inactive) |
| COC(C[C@@H]1O[C@@H]1C(=O)[C@@H](C)OCc1ccccc1)OC | 0.368% (inactive) |
| CCC(C)Sc1nc2c(cnn2-c2ccc(F)cc2)c(=O)[nH]1 (configuration not stated) | -4.9% (inactive) |
| O=C(Oc1ccc(Br)cc1C(=S)N1CCOCC1)c1cccc([N+](=O)[O-])c1 | 0.801% (inactive) |
| CC(C)(C)C(=O)NNC(=O)c1ccc(Oc2cc(Cl)cc(Cl)c2)o1 | 0.282% (inactive) |
| CCOc1ccccc1NC(=O)C12CC3CC(C1)CC(c1ccc(C)cc1)(C3)C2 | -4.57% (inactive) |
| CN(c1ccccc1)c1nc(N)c([N+](=O)[O-])c(NCc2ccco2)n1 | 2.01% (inactive) |
| O=C(O)c1ccccc1N=N/C(=N/Nc1cc(S(=O)(=O)O)ccc1O)c1ccccc1 | 0.118% (inactive) |
| CCCc1cc(=O)[nH]c(SCc2cc(=O)oc3c(C)c(C)ccc23)n1 | -0.327% (inactive) |
| CON(C)S(=O)(=O)c1ccc2c(c1)NC(=O)C1CCCN21 (configuration not stated) | -2.38% (inactive) |
| Cc1cc2cc3c(N)[nH]nc3nc2cc1C | -0.975% (inactive) |
| C=C1CCC(N(O)c2cc(C)on2)C(=C)CCC2C1CC2(C)C (configuration not stated) | -0.223% (inactive) |
| Cc1ccc(CNC(=O)CSc2nnc3c(n2)[nH]c2ccc(F)cc23)cc1 | -0.754% (inactive) |
| Cc1c(C(=O)NC(=S)NCc2cccnc2)oc2ccccc12 | -3.54% (inactive) |
| NC(=O)COC(=O)c1ccc2c(c1)C(=O)N(Cc1ccco1)C2=O | -0.0741% (inactive) |
